Here are results for twelve molecules from PubChem BioAssay.

Experiment [1] is described as follows: HepG2 liver cancer cell viability effects, profiling panel, resazurin fluorescence, 24 h, PK04 Diversity Set (AID 1172). Also: test concentration not given here. The following applies: higher = more signal. (Alamar Blue is a resazurin reagent that responds to reducing activity.)
A short description of experiment [2]: basal S. cerevisiae growth modulation, no modifier, primary screen, OD600, strain BY4716, 24 h, basal condition (AID 1173). Particulars: OD600, 24 h, higher = more signal, called active from +8 up or from −8 down.
Experiment [3] in a line: MM1S myeloma cell viability, profiling panel, resazurin fluorescence, basal, 24 h, PK04 Diversity Set (AID 1174). Also: test concentration not given here. The following applies: higher = more signal, called active from +8 up or from −8 down.
Experiment [4] has as its target Dihydroorotate dehydrogenase (quinone), mitochondrial (Plasmodium falciparum (isolate 3D7)) (UniProt Q08210). As to the kind of experiment: PfDHODH enzyme inhibitors, primary screen, biochemical, C-terminal His tag, absorbance 600 nm (AID 1175).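 Also: recombinant parasite enzyme with a five histidine tag at its C terminus; test concentration not given here.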 The following applies: DCIP absorbance 600 nm, higher = more signal, called active from +8 up or from −8 down.
Experiment [5] is described as follows: P. aeruginosa biofilm formation inhibitors, primary screen, strain PAO1, LB-PBS medium, absorbance 600 nm (AID 1176). Also: test concentration not given here. The following applies: P. aeruginosa PAO1 growth/biofilm, A600, 12 h; higher = more signal.
Experiment [6] is described as follows: S. cerevisiae RM11-1a growth modifiers, primary screen, strain RM11-1a, OD600, basal, 24 h (AID 1177).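 Also: cultures grown under basal conditions with no added stressor; test concentration not given here.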 The following applies: OD600, 24 h, higher = more signal, called active from +8 up or from −8 down.
A short description of experiment [7]: E. coli acrAB mutant growth effects, primary screen, E. coli filamentation inducers, strain DRC39, OD650, 24 h (AID 1178).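 Also: growth measured as culture turbidity by optical density at 650 nm; test concentration not given here.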 Particulars: higher = more signal, called active from +8 up or from −8 down.
Experiment [8] is described as follows: E. coli acrAB mutant growth effects, primary screen, E. coli filamentation inducers, strain DRC39, OD650, 48 h (AID 1179).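 Also: screen aims at cell division blockers that make cells filament.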 Particulars: E. coli DRC39 delta-acrAB growth, higher = more signal, called active from +8 up or from −8 down.
The nature of experiment [9]: RPMI8226 myeloma cell viability, profiling panel, resazurin fluorescence, basal, 24 h, PK04 Diversity Set (AID 1180).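 Also: RPMI8826 multiple myeloma cell line at 5000 cells per well; test concentration not given here.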 Particulars: higher = more signal.
Experiment [10] has as its target E3 ubiquitin-protein ligase XIAP (Homo sapiens) (UniProt P98170). Put plainly: XIAP binders, primary screen, biophysical, small-molecule microarray, fluorescence 635 nm (AID 1181).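 Also: score merges 667 nm emission and signal to noise over triplicate slides.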 Particulars: small-molecule microarray binding, higher = more signal.

Calls of active or inactive are those of the source. Unless noted, no rule for the calls is given here.

E3 ubiquitin-protein ligase XIAP (Homo sapiens), sequence (P98170 whole entry, looked up): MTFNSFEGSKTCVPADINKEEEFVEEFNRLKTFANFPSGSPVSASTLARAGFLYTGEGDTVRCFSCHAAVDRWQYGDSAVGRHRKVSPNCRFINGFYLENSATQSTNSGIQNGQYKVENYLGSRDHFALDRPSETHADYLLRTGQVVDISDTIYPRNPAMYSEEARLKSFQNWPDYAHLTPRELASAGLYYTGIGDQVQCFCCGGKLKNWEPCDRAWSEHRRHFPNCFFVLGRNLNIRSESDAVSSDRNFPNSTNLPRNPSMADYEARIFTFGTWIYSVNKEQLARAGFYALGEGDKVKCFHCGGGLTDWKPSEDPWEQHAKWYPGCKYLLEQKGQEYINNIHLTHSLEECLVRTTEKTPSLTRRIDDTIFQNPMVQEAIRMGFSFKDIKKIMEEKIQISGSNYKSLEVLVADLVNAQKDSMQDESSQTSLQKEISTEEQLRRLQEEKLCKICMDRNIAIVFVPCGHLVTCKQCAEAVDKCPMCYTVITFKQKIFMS
Dihydroorotate dehydrogenase (quinone), mitochondrial (Plasmodium falciparum (isolate 3D7)), sequence (Q08210 whole entry, looked up): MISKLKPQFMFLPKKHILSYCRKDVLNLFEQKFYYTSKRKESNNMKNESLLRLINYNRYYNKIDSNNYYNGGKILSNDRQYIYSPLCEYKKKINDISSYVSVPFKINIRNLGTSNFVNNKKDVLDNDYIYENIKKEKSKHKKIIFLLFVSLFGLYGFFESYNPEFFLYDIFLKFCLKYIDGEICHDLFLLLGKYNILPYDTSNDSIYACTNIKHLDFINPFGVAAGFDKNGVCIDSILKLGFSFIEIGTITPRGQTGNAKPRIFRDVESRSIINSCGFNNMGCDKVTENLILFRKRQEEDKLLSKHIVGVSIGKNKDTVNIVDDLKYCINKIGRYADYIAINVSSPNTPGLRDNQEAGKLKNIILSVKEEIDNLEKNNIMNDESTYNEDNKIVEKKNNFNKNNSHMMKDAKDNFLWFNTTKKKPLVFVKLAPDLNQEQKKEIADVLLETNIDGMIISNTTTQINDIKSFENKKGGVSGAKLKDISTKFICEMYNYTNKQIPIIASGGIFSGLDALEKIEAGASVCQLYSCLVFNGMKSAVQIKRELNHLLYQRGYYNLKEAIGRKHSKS

`Cc1ccc(S[C@]2(C(=O)NC3CC3)CC(=O)N(C3Cc4ccccc4C3)[C@@H]2c2ccc(CO)cc2)cc1`: the z-score in [1] is -0.122; in [2], -0.612 (inactive); in [3], 0.0142 (inactive); in experiment [5] it was 0.472 (inactive); in [6] it was -1.52 (inactive); in [7], 0.851 (inactive). Further, the z-score was 1.26 (inactive) in experiment [8] and 0.0919 in [9]. In addition, the composite z-score in experiment [4] is -1.85 (inactive); in [10] it was -0.162.
`C=CCOC(=O)[C@@H]1[C@H]2C(=O)O[C@H](c3ccccc3)[C@H](c3ccccc3)N2[C@H](c2ccc(OCCOC(=O)[C@@H]3C[C@@H]4C(=O)N[C@@H](Cc5ccccc5)C(=O)N4[C@@H]3c3ccc(O)cc3)cc2)[C@@]12C(=O)Nc1ccc(I)cc12`: the z-score is -0.437 in experiment [1]; 0.963 (inactive) in experiment [2]; 0.372 (inactive) in experiment [3]; 2.1 (inactive) in experiment [5]; 1.91 (inactive) in experiment [6]; -0.0033 (inactive) in [7]. Moreover, the values for the z-score in [8] and in experiment [9] were -1.53 (inactive) and 0.411, respectively. Also, the figures for the composite z-score in experiment [4] and in experiment [10] were -0.0246 (inactive) and 0.104, respectively.
For the molecule `C=CCC(OC(C)=O)[C@@H]1[C@@H](N(Cc2cccc3ccccc23)C(=O)c2ccc(-c3ccccc3)cc2)c2cc(OCCCO)ccc2N1C(=O)Cc1ccc(OC)cc1` (stereo not given in full), the z-score in experiment [1] is 1.07; in experiment [2] it was -0.912 (inactive); in experiment [3] it was 1.6 (inactive); in experiment [5] it was -0.513 (inactive); in experiment [6], -1.2 (inactive); in experiment [7] it was 0.738 (inactive). The z-score was 0.718 (inactive) in [8] and 1.45 in experiment [9]. In addition, the composite z-score in [4] was -0.606 (inactive); in experiment [10], -0.0076.
Take `[N-]=[N+]=NCc1ccccc1C[C@]1(C(=O)N2CCOCC2)N=C(c2ccc(OCCCO)cc2)O[C@H]1c1ccccc1N=[N+]=[N-]`: the z-score is 0.168 in experiment [1]; -1.05 (inactive) in experiment [2]; -1.21 (inactive) in experiment [3]; -0.357 (inactive) in [5]; -0.405 (inactive) in experiment [6]; 1.14 (inactive) in [7]. The values for the z-score in [8] and in experiment [9] were 0.957 (inactive) and -1.61, respectively. The composite z-score in experiment [4] is 0.152 (inactive); in experiment [10], -0.113.
On to `CC(C)C[C@@H]1NC(=O)[C@H]2C[C@@H](C(=O)NCCCCCCN(C)C)[C@@H](c3ccc(O)cc3)N2C1=O`, for which the z-score in experiment [1] was -0.447; in [2], -0.476 (inactive); in experiment [3], -0.671 (inactive); in [5] it was -0.214 (inactive); in experiment [6], -0.217 (inactive); in experiment [7] it was 0.0306 (inactive). For the same molecule, the z-score in experiment [8] is 0.152 (inactive); in experiment [9] it was -1.26. Also, the composite z-score in [4] was -0.687 (inactive); in experiment [10], 0.125.
In the case of `CC(C)C[C@H]1NC(=O)[C@@]23C(=O)N[C@@H](Cc4ccccc4)C2[C@H](C)[C@@]2(C)O[C@H]2C3/C=C/C/C=C\CNC(=O)[C@H](Cc2ccccc2)NC1=O` (stereo not given in full), the z-score was 0.183 in [1]; 0.0247 (inactive) in experiment [2]; 0.333 (inactive) in experiment [3]; 0.0117 (inactive) in experiment [5]; 1.66 (inactive) in experiment [6]; 0.805 (inactive) in experiment [7]. In addition, the values for the z-score in experiment [8] and in [9] were 0.199 (inactive) and 0.628, respectively. Also, the composite z-score in experiment [4] was -0.259 (inactive); in experiment [10] it was 0.0842.
`COc1ccc([Si](C)(C)[C@@H]2[C@@H](CC(=O)N3Cc4ccccc4C[C@H]3CO)O[C@]3(C(=O)N(C)c4c(Br)cc(C)cc43)[C@H]2C)cc1`: the z-score in experiment [1] was -2.26; in experiment [2], -1.5 (inactive); in experiment [3], -6.01 (inactive); in experiment [5], 1.85 (inactive); in experiment [6], 1.7 (inactive); in experiment [7] it was 1.34 (inactive). For the same molecule, the z-score in experiment [8] was 1.01 (inactive); in [9], -5.76. Further, the composite z-score in [4] is 0.961 (inactive); in [10] it was -0.089.
As for `CN(C)C(=O)[C@]1(Cc2ccccc2CN=[N+]=[N-])N=C(c2ccc(OCCCO)cc2)O[C@@H]1c1ccccc1CN=[N+]=[N-]`, the z-score in [1] is -0.053; in [2], -0.868 (inactive); in experiment [3], -1.19 (inactive); in experiment [5], 1.06 (inactive); in experiment [6] it was -0.111 (inactive); in experiment [7], 0.187 (inactive). The z-score in [8] is -0.719 (inactive); in [9], -1.1. Also, the composite z-score in experiment [4] is 0.587 (inactive); in [10] it was 0.0015.
Take `O=C1c2ccccc2[C@](Cc2ccccc2I)(C(=O)NC2CC2)[C@H](c2ccc(CO)cc2)N1C1CCCCC1`: the z-score is -0.13 in [1]; 0.404 (inactive) in experiment [2]; 0.516 (inactive) in [3]; 0.304 (inactive) in experiment [5]; 2.64 (inactive) in [6]; -0.0781 (inactive) in [7]. For the same molecule, the figures for the z-score in [8] and in experiment [9] were -0.585 (inactive) and 0.549, respectively. Further, the values for the composite z-score in experiment [4] and in experiment [10] were 1.06 (inactive) and -0.0426, respectively.
As for `COc1ccc(NN2C(C(O)c3ccc([N+](=O)[O-])cc3)C=CC3C(=O)N(C4CCCCC4)C(=O)C32)cc1` (stereo not given), the z-score in experiment [1] is 0.755; in [2] it was 0.136 (inactive); in [3], 0.0225 (inactive); in [5], 0.67 (inactive); in [6] it was 0.388 (inactive); in experiment [7], -0.637 (inactive). Also, the z-score in experiment [8] is 0.523 (inactive); in [9], 0.907. Moreover, the composite z-score in experiment [4] was -0.238 (inactive); in [10], 0.209.
As to `Cc1ccc(S[C@]2(C(=O)NCC(C)C)CC(=O)N(Cc3cc(C(F)(F)F)cc(C(F)(F)F)c3)[C@@H]2c2ccc(CO)cc2I)cc1`, the z-score in experiment [1] was -0.0295; in [2], -3.38 (inactive); in [3] it was -2.99 (inactive); in [5], -0.522 (inactive); in [6], -1.19 (inactive); in experiment [7], -0.155 (inactive). In addition, the z-score is -0.586 (inactive) in [8] and -2.27 in experiment [9]. Also, the composite z-score was -0.83 (inactive) in experiment [4] and -0.17 in experiment [10].
Take `COC(=O)[C@@]1(Cc2ccc(F)cc2)[C@H]2c3cc(C(=O)N4CCCC4)n(Cc4ccc(C)o4)c3C[C@H]2CN1C(=O)c1ccccc1`: the z-score in [1] is -0.814; in experiment [2] it was 0.707 (inactive); in experiment [3], -6.17 (inactive); in [5], -0.595 (inactive); in experiment [6], 0.544 (inactive); in experiment [7] it was -0.201 (inactive). Further, the results for the z-score in experiment [8] and in experiment [9] were 0.548 (inactive) and -5.35, respectively. In addition, the composite z-score in experiment [4] was -1.04 (inactive); in experiment [10] it was 0.0623.
